MPTP inh – blocks calcium-induced mitochondrial swelling | inhibition, % at 10 µM | isolated mouse mitochondria, Ca2+ swelling absorbance, 30 min | 360,000 compounds, 1.4% hits | AID 602449;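 active = inhibition of 50% or more, scaled per plate between neutral and stimulator controls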;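 note: 0% = DMSO wells given calcium and 100% = 1 mM EGTA wells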
proKLK7 act – proKLK7 (human) activation, primary screen; purified proKLK7, EDANS-DABCYL substrate fluorescence; 100% is mature enzyme control, 0% vehicle; activation, % at 7 µM; P49862; 370,000 compounds, 0.9% hits; AID 652039;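 active = activation above the mean of all tested compounds plus 3 SD, computed per campaign excluding outliers beyond control limits, cut at about 13% in these data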
Target sequence (P49862 whole entry, looked up): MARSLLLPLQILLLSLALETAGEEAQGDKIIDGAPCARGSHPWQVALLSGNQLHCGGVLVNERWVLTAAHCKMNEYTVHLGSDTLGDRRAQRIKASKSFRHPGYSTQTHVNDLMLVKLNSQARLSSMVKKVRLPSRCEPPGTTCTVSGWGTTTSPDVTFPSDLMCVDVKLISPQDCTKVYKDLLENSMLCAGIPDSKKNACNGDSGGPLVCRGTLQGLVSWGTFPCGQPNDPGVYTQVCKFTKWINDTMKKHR
ADAM10 inh – ADAM10 inhibition, QFRET primary screen. inhibition, % at 7 µM. AID 720582. recombinant ADAM10, EDANS/DABCYL FRET peptide cleavage, 3 h. 370,000 compounds, 0.62% hits. O14672;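 active = inhibition above a per-campaign cutoff equal to the mean of compounds falling between control-based bounds plus 3 SD, cut at about 20% in these data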;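 note: 0% = DMSO wells while the 100% control is not disclosed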
Pemphigus Ab inh – inhibitors of pemphigus antibody binding to human desmoglein-3; P32926; DSG3-coupled beads, scFv-anti-DSG3-GFP binding, flow cytometry; hits give low values; binding (percent of control), % at 10 µM; 310,000 compounds, 0.48% hits; AID 588358;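 active = binding more than 3 SD below its plate's average and above zero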;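 note: hits lower antibody fragment binding to DSG3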
ADAM17 inh – inhibits human ADAM17; P78536; recombinant ADAM17, EDANS/DABCYL FRET peptide cleavage; inhibition, % at 6.95 µM; 370,000 compounds, 0.83% hits; AID 720648;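 active = inhibition above the mean of compounds lying between control limits plus 3 SD, set per campaign, cut at about 8.5% in these data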;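 note: 0% = DMSO-only wells as the low control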
rCAG RNA binder – binds r(CAG) RNA repeats | r(CAG) RNA repeat, TO-PRO-1 dye displacement fluorescence | inhibition, % at 3 µM | 370,000 compounds, 1.3% hits;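 active = inhibition above the plate cutoff, the mean of all test compounds on that plate plus 3 SD, cut at about 35% in these data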;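 note: 0% = DMSO alone and 100% = 100 µM mitoxantrone as full dye displacement; higher means more dye released from RNA so lower well fluorescence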
ADAM10 counter – counter-screen for ADAM17 exosite inhibitors: inhibitors of human ADAM10; shares compounds with ADAM17 inh; recombinant ADAM10, EDANS/DABCYL FRET peptide cleavage, 3 h; inhibition, % at 6.95 µM; 2,900 compounds, 47% hits;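 active = mean inhibition over the triplicate runs exceeds the activity threshold set in the earlier primary screen, cut at about 20% in these data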;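 note: 0% = DMSO wells and 100% = marimastat wells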
ADAM17 confirm – confirmation of inhibitors of human ADAM17. shares compounds with ADAM17 inh. recombinant ADAM17, EDANS/DABCYL QFRET peptide cleavage. inhibition, % at 6.95 µM. 2,900 compounds, 65% hits;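 active = mean inhibition across replicates above the hit cutoff set in the primary screen, cut at about 8.5% in these data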;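 note: 0% = DMSO wells and 100% = marimastat wells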
* marks the source's active call; other numbers are inactive results; nt = no result given. An excerpt weighted towards active compounds, which were near 4.7% of everything screened.

SMILES | MPTP inh | proKLK7 act | ADAM10 inh | Pemphigus Ab inh | ADAM17 inh | rCAG RNA binder | ADAM10 counter | ADAM17 confirm
CCCCOC(=O)c1ccc(NC(=O)COC(=O)CN2C(=O)NC3(CCCC3)C2=O)cc1 | 1 | 0 | 5 | nt | 9.2* | -3 | 21* | 13*
CC(=O)Nc1ccc(OCC(=O)c2ccc(C)cc2C)cc1 | -2 | 0 | 8 | 106 | 9.6* | 2 | 9 | 4
COc1ccc(CN2CC(=O)N3[C@H]4c5ccc(OC)cc5OC[C@@H]4[C@H](c4ccccc4)[C@]3(C)C2=O)cc1 | -2 | 0 | 12 | 104 | 3 | -5 | nt | nt
CCC(C)[C@H](N)c1nnc(SCC(=O)c2ccc(Cl)cc2)o1 (stereo not given in full) | 0 | -1 | 15 | 99 | 9.2* | 6 | -8 | 0
CC(=O)C[C@@H](O)CC(=O)[C@@H]1OC(=O)[C@H](C)C/C=C\Cc2ccccc21 | -2 | -1 | -4 | 102 | -4 | 1 | nt | nt
COc1ccccc1N1CCN(C(=O)c2ccccc2Oc2ccccc2)CC1 | -4 | 0 | 13 | 103 | 15* | 4 | -2 | 0
O=C(CSc1nc2ccccc2[nH]1)N1c2ccccc2Sc2ccccc21 | -1 | 1 | 10 | 95 | 12* | 0 | 24* | 14*
Cc1nc2ccc(S(=O)(=O)NCC(=O)NCc3ccc4c(c3)OCO4)cc2s1 | -1 | 0 | 4 | 108 | 11* | 4 | 18 | 15*
CCCc1cc(=O)oc2cc(OCC(=O)NCCCN3CCOCC3)c(Cl)cc12 | -1 | 1 | -55 | 126 | -19 | -8 | nt | nt
C=C(C)Cn1c(SCC(=O)NN=Cc2c(O)ccc3ccccc23)nnc1-c1ccc(Br)cc1 | nt | -19 | -12 | nt | -5 | 15 | nt | nt
Cc1ccc(NC(=O)C(OC(=O)c2ccccc2Cl)c2ccccc2)cc1Cl (stereo not given) | 10 | 0 | 15 | 113 | 9.3* | 13 | 31* | 21*
O=C(Nc1ccc(Nc2ccccc2)cc1)c1ccc(Cl)cc1Cl | 6 | 0 | 19 | 101 | 12* | 5 | 36* | 25*
NC(Cc1ccc(F)cc1)c1csc(NC(=O)NC(c2ccccc2)c2ccccc2)n1 (stereo not given) | 1 | 0 | 12 | nt | 8.8* | 19 | 20* | 9.3*
COC(=O)CNc1nc(Cl)nc(Nc2ccc(C)cc2)n1 | -1 | 0 | -1 | 101 | 0 | -2 | nt | nt
COc1cc(/C=C/C(=O)OCC(=O)c2c[nH]c3ccccc23)ccc1OC(F)F | 1 | 0 | 13 | 97 | 9.4* | 11 | 21* | 18*
C=CCC[C@@H](Cc1ccc(F)cc1)C(=O)OC[C@@H]1CCCN1C(=O)[C@@H](CC=C)CC(=O)N[C@@H](CO)Cc1ccccc1 | 1 | 0 | 20 | 102 | 9.1* | -9 | 11 | 9.3*
Cc1c(C)c2c(OCC(=O)NCc3ccncc3)cc3c(c2oc1=O)CCC(C)(C)O3 | -1 | -7 | -442 | 93 | -128 | -1 | nt | nt
COC(=O)c1nn(-c2ccccc2)c(Sc2ccc(Br)cc2)c1/C=N/O | 0 | -1 | 4 | 101 | 11* | 6 | 11 | 4
CC(C)CC1NC(=O)c2cc(Cl)ccc2-n2c1nc1cc(F)ccc1c2=O (stereo not given) | nt | 1 | 3 | nt | 8.7* | -2 | 0 | -1
CCCn1c(N)c(N(CCOC)C(=O)CSCC(=O)Nc2cccc(C)c2)c(=O)[nH]c1=O | -2 | 0 | -15 | 100 | -6 | -5 | nt | nt
CCOc1cccc(C=NNc2nc(=O)cc(C(=O)OC)s2)c1O | nt | 0 | -2 | nt | -1 | 16 | nt | nt
COc1cccc(NC(=O)Nc2c(-c3ccc(C)cc3)nc3ncccn23)c1 | nt | -3 | -259 | nt | -66 | 6 | nt | nt
CCOC(=O)N1CCN(C(=O)CN(c2ccc(OCC)cc2)S(C)(=O)=O)CC1 | 0 | 0 | -4 | 105 | -1 | 0 | nt | nt
COc1ccc(CNC(=O)C[C@@H]2C[C@H]3c4cc(NC(=O)NC5CCCC5)ccc4O[C@H]3[C@H](CO)O2)cc1 | 0 | 2 | 6 | 101 | 9.1* | 5 | 0 | 3
CCOC(=O)c1ccc(NC(=O)CSc2nnc(-c3cccc(C)c3)n2C)cc1 | nt | 0 | -9 | nt | 0 | 1 | nt | nt
SMILES | MPTP inh | proKLK7 act | ADAM10 inh | Pemphigus Ab inh | ADAM17 inh | rCAG RNA binder | ADAM10 counter | ADAM17 confirm
COc1ccc(C2Oc3ccccc3C3=C2C(c2cccs2)n2ncnc2N3)cc1 (stereo not given) | 0 | 0 | 10 | 106 | 9.6* | 11 | -7 | 9.3*
Nc1[nH]c(C(=O)c2ccc(Cl)cc2)c(-c2ccc(Br)cc2)c1C(=O)NCCc1c[nH]c2ccccc12 | nt | 0 | 0 | nt | 3 | 10 | nt | nt
C=CCN(CC#Cc1ccc(OC)cc1)CC=C | nt | -1 | -4 | nt | -1 | -3 | nt | nt
O=C(OCc1cn(Cc2ccc(C(F)(F)F)cc2)nn1)N1CCOCC1 | nt | 0 | -24 | nt | -12 | 3 | nt | nt
C=CCCC(=O)N1CCCC(Cc2cccc(Cl)c2)(C(=O)OCC)C1 (stereo not given) | -2 | 0 | 10 | 112 | 9.1* | -7 | -6 | 0
O=C(OCc1cnc(Cl)s1)c1cccc(Cl)c1Cl | 0 | -1 | 7 | 105 | 9.0* | 1 | 19 | 12*
COC(=O)N(C)C[C@H]1OCc2cn(nn2)CCCC(=O)N([C@H](C)CO)C[C@@H]1C | nt | 0 | 5 | nt | 0 | 3 | nt | nt
Cc1ccc(NC(=O)CCN2C(=O)c3cccc([N+](=O)[O-])c3C2=O)c(Br)c1 | -1 | 0 | -3 | 98 | -7 | -2 | nt | nt
Clc1ccccc1C(c1nnnn1Cc1ccco1)N1CCN(Cc2ccco2)CC1 (stereo not given) | 0 | 0 | 13 | 96 | 9.2* | 3 | -15 | -1
COC(=O)C1CN(Cc2cn(Cc3ccc(C)cc3)nn2)CCS(=O)(=O)N1Cc1ccc(OC)cc1 (stereo not given) | nt | 0 | 0 | nt | 0 | 4 | nt | nt

High-throughput results: PubChem, several laboratories
